Assay results reported in the supplement of paper PMC9023506.
Structures can show the parent of a compound that is named as a salt.

Test system: Danio rerio larvae (5 dpf)
Experiment: optomotor response to blue moving lines, difference vs DMSO (percentage points (treated minus DMSO)); higher = more of the behaviour than the DMSO vehicle control
Details: 10 µM; exposure time: 3 h pre-incubation + 3 h imaging
Description: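 5-dpf wild-type zebrafish larvae were imaged in 96-well plates. They were treated with 190 Tocris FDA-approved drugs at 10 µM (1 µl/ml DMSO) for 3 h before and 3 h during imaging at 28.5 °C, 48 larvae per drug. Automated image analysis gave % time moving and optomotor responses. Values are drug group mean minus DMSO vehicle mean (n=844), in percentage points, for 10 behaviours.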

Compared with `C[C@H](Cc1cc2c(c(C(N)=O)c1)N(CCCO)CC2)NCCOc1ccccc1OCC(F)(F)F` [Silodosin], `COc1cc(N)c(Cl)cc1C(=O)NC1CCN(CCCOc2ccc(F)cc2)CC1OC` (stereo not given) [Cisapride] is lower in “optomotor response to blue moving lines” value: 15.7 for the first, 4.41 for the second.

Going from `CN/C(=N\CCSCc1nc[nH]c1C)NC#N` [Cimetidine] to `C#CCN[C@@H]1CCc2ccccc21` [Rasagiline mesylate], the “optomotor response to blue moving lines” value rises from 4.9 to 15.8.

Going from `OC(c1cc(C(F)(F)F)nc2c(C(F)(F)F)cccc12)C1CCCCN1` (stereo not given) [Mefloquine hydrochloride] to `C[C@@H](O[C@H]1OCCN(Cc2n[nH]c(=O)[nH]2)[C@H]1c1ccc(F)cc1)c1cc(C(F)(F)F)cc(C(F)(F)F)c1` [Aprepitant], the “optomotor response to blue moving lines” value falls from 10.8 to 4.96.

First: CC(C)c1nc(N(C)S(C)(=O)=O)nc(-c2ccc(F)cc2)c1/C=C/[C@@H](O)C[C@@H](O)CC(=O)O [Rosuvastatin calcium]
Second: Nc1nc2[nH]cc(CCc3ccc(C(=O)N[C@@H](CCC(=O)O)C(=O)O)cc3)c2c(=O)[nH]1 [Pemetrexed]
The “optomotor response to blue moving lines” value of the first is higher: 10.7 for the first, 1.87 for the second.

Going from `NS(=O)(=O)c1cc(C(=O)O)c(NCc2ccco2)cc1Cl` [Furosemide] to `COc1cc2nc(N3CCN(C(=O)c4ccco4)CC3)nc(N)c2cc1OC` [Prazosin hydrochloride], the “optomotor response to blue moving lines” value falls from 6.22 to 0.0687.

Compared with `CCOc1cc(CC(=O)N[C@@H](CC(C)C)c2ccccc2N2CCCCC2)ccc1C(=O)O` [Repaglinide], `CCOC(=O)[C@H](CCc1ccccc1)N[C@H]1CCc2ccccc2N(CC(=O)O)C1=O` [Benazepril hydrochloride] is higher in “optomotor response to blue moving lines” value: -2.55 for the first, 5.7 for the second.

First: CC(CCc1ccc(O)cc1)NCCc1ccc(O)c(O)c1 (stereo not given) [Dobutamine hydrochloride]
Second: CC(=O)Nc1ccc(O)cc1 [Acetaminophen]
The “optomotor response to blue moving lines” value of the first is lower: -11.2 for the first, 5.11 for the second.

Compared with `CN1CCC[C@@H]1CCO[C@](C)(c1ccccc1)c1ccc(Cl)cc1` [Clemastine fumarate], `CC(C)(C(=O)O)c1ccc(C(O)CCCN2CCC(C(O)(c3ccccc3)c3ccccc3)CC2)cc1` (stereo not given) [Fexofenadine hydrochloride] is lower in “optomotor response to blue moving lines” value: 22.4 for the first, 4.47 for the second.

First: CC(=O)O[C@]1(C(C)=O)CC[C@H]2[C@@H]3C=C(C)C4=CC(=O)CC[C@]4(C)[C@H]3CC[C@@]21C [Megestrol Acetate]
Second: C[C@@H]1C[C@H]2[C@@H]3CCC4=CC(=O)C=C[C@]4(C)[C@@]3(F)[C@@H](O)C[C@]2(C)[C@@]1(O)C(=O)CO [Dexamethasone]
The “optomotor response to blue moving lines” value of the first is lower: -7.55 for the first, 2.76 for the second.

First: CS(=O)(=O)CCNCc1ccc(-c2ccc3ncnc(Nc4ccc(OCc5cccc(F)c5)c(Cl)c4)c3c2)o1 [Lapatinib]
Second: Cc1cccc(CN2CCN(C(c3ccccc3)c3ccc(Cl)cc3)CC2)c1 (stereo not given) [Meclizine dihydrochloride]
The “optomotor response to blue moving lines” value of the first is higher: 6.39 for the first, -6.39 for the second.

Going from `O=C(Nc1c(Cl)cncc1Cl)c1ccc(OC(F)F)c(OCC2CC2)c1` [Roflumilast] to `Cc1ccccc1C(=O)Nc1ccc(C(=O)N2CCCC(O)c3cc(Cl)ccc32)c(C)c1` (stereo not given) [Tolvaptan], the “optomotor response to blue moving lines” value rises from -1.76 to -0.344.

Going from `Nc1cccc2c1CN(C1CCC(=O)NC1=O)C2=O` (stereo not given) [Lenalidomide] to `O=C(O[C@@H]1C[C@@H]2C[C@H]3C[C@H](C1)N2CC3=O)c1c[nH]c2ccccc12` [Dolasetron mesylate], the “optomotor response to blue moving lines” value falls from 3.02 to 0.622.

Compared with `CNC(=O)c1ccccc1Sc1ccc2c(/C=C/c3ccccn3)n[nH]c2c1` [Axitinib], `C=CC(=O)N1CCC[C@@H](n2nc(-c3ccc(Oc4ccccc4)cc3)c3c(N)ncnc32)C1` [Ibrutinib] is lower in “optomotor response to blue moving lines” value: 13.5 for the first, 6.42 for the second.

Going from `C=C1[C@H](CO)[C@@H](O)C[C@@H]1n1cnc2c(=O)[nH]c(N)nc21` [Entecavir] to `O=c1[nH]c(=O)n([C@H]2C[C@H](O)[C@@H](CO)O2)cc1C(F)(F)F` [Trifluorothymidine], the “optomotor response to blue moving lines” value falls from 11.4 to 6.73.

Going from `COc1cc2nc(N3CCN(C(=O)C4COc5ccccc5O4)CC3)nc(N)c2cc1OC` (stereo not given) [Doxazosin mesylate] to `CCCc1nn(C)c2c(=O)[nH]c(-c3cc(S(=O)(=O)N4CCN(C)CC4)ccc3OCC)nc12` [Sildenafil citrate], the “optomotor response to blue moving lines” value rises from -6.52 to 8.78.

Going from `Cc1cc(C2CCCCC2)n(O)c(=O)c1` [Ciclopirox] to `CC(C)C(=O)OCC(=O)[C@@]12O[C@H](C3CCCCC3)O[C@@H]1C[C@H]1[C@@H]3CCC4=CC(=O)C=C[C@]4(C)[C@H]3[C@@H](O)C[C@@]12C` [Ciclesonide], the “optomotor response to blue moving lines” value rises from -8.77 to -2.62.

First: CC(C)CN(C[C@@H](O)[C@H](Cc1ccccc1)NC(=O)O[C@H]1CO[C@H]2OCC[C@H]21)S(=O)(=O)c1ccc(N)cc1 [Darunavir]
Second: CCOC(=O)[C@H](CCc1ccccc1)N[C@@H](C)C(=O)N1[C@H](C(=O)O)C[C@@H]2CCC[C@@H]21 [Ramipril]
The “optomotor response to blue moving lines” value of the first is higher: 8.12 for the first, 4.54 for the second.

Compared with `CN(C)C(=N)NC(=N)N` [Metformin hydrochloride], `CCCCCCCN(CC)CCCC(O)c1ccc(NS(C)(=O)=O)cc1` (stereo not given) [Ibutilide hemifumarate] is lower in “optomotor response to blue moving lines” value: 22.6 for the first, 12.1 for the second.

First: CC[C@H]1OC(=O)[C@H](C)[C@@H](O[C@H]2C[C@@](C)(OC)[C@@H](O)[C@H](C)O2)[C@H](C)[C@@H](O[C@@H]2O[C@H](C)C[C@H](N(C)C)[C@H]2O)[C@](C)(O)C[C@@H](C)CN(C)[C@H](C)[C@@H](O)[C@]1(C)O [Azithromycin]
Second: CN1CC2c3ccccc3Oc3ccc(Cl)cc3C2C1 (stereo not given) [Asenapine maleate]
The “optomotor response to blue moving lines” value of the first is higher: -9.61 for the first, -10 for the second.

Compared with `CC(C)OC(=O)C(C)(C)Oc1ccc(C(=O)c2ccc(Cl)cc2)cc1` [Fenofibrate], `CC(C)C(=O)Nc1ccc([N+](=O)[O-])c(C(F)(F)F)c1` [Flutamide] is lower in “optomotor response to blue moving lines” value: 12.7 for the first, -17.2 for the second.
